Compound activity as filed in PubChem.
Rows were chosen to be rich in hits. Some 2.4% of all compounds tested hit in one or more screens of this group.
D2 PAM-1: positively modulates the human D2 dopamine receptor allosterically; HEK293 T-REx D2, calcium flux, EC20 dopamine potentiation; hit rate 0.34% among 340,000; potentiation, % at 10 µM; AID 485347;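 active = potentiation over 3 SD above the plate norm, cut at about 30% in these data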
Target sequence (P14416 whole entry, looked up): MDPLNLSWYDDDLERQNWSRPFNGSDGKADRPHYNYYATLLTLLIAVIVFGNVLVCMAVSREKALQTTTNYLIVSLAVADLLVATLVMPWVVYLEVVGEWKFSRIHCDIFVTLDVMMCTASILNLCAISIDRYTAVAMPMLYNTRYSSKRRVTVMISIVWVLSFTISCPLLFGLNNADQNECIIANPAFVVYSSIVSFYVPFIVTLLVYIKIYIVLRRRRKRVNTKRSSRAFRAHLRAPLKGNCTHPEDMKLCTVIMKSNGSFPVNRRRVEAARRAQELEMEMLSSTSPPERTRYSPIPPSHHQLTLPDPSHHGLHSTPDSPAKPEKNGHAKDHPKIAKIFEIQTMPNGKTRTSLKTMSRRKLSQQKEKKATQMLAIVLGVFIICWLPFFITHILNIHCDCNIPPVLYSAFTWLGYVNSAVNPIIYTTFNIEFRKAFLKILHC
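Tetracycline-induced Hek293 Trex D2 cells, force-coupled to calcium, loaded with no-wash calcium dye. Compound added with 180 s kinetic read for agonism, then EC20 dopamine and a further 180 s read for potentiation.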
D2 antag: antagonizes the human D2 dopamine receptor; HEK293 TREx D2 cells, calcium flux, dopamine EC80; inhibition, % at 10 µM; hit rate 2% among 340,000; P14416; AID 485344; in the data active = inhibition above about 30%; inactive = below that, where a call was filed
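Calcium flux kinetic readout in an inducible HEK293 TREx D2 line plated overnight at 30 C. After 180 s compound exposure, an EC80 dopamine challenge follows with another 180 s kinetic read to detect antagonism.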
D2 ag-1: agonists of human D2 dopamine receptor (beta-arrestin); DiscoveRx PathHunter D2 beta-arrestin, luminescence, 90 min; 100% = 57 uM dopamine signal; hit rate 0.084% among 360,000; activation, % (test concentration not listed); in the data active = activation above about 40%
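Agonist mode: compounds alone added to overnight-plated D2 PathHunter cells for 90 min at 37 C, with 57 uM final dopamine (EC100) defining full response. Beta-arrestin recruitment detected by chemiluminescent reagent, read after 1 h at ambient temperature.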
D2 ag-2: agonists of human D2 dopamine receptor; P14416; HEK293 T-REx D2 cells, calcium flux agonist mode; activation, % at 2 µM; hit rate 0.53% among 340,000;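 active = activation over 3 SD above normal in the single-dose calcium agonist read, cut at about 30% in these data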
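Calcium-flux readout, 1 cycle/sec over 180 s following compound pin transfer, in inducible HEK293 Trex D2 cells (force-coupled); dopamine controls included. Positive calcium responses during this window marked compounds as potential agonists.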
D2 PAM-2: positive allosteric modulators of human D2 dopamine receptor; DiscoveRx D2 beta-arrestin cells, luminescence, 90 min; 100% = 57 uM dopamine signal; AID 624464; potentiation, % (no concentration beside the values); hit rate 0.23% among 360,000; in the data active = potentiation above about 50%
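PathHunter D2 cells, attached overnight at 37 deg C, received compound in DMSO plus dopamine at EC20 (50 nM final) for 90 min at 37 deg C. Beta-arrestin recruitment was read as luminescence after 1 h with detection reagent at ambient temperature.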
A number is an active result; - = inactive; ? = inconclusive; . = no result shown.

SMILES	D2 PAM-1	D2 antag	D2 ag-1	D2 ag-2	D2 PAM-2
O=C1C=C(Nc2cccnc2)c2ccccc2C1=O	.	.	-	.	58
CCN1CCN(C(=O)c2ccc3c(c2)N(Cc2ccccc2)C(=O)c2ccccc2S3(=O)=O)CC1	-	40	-	-	-
COc1ccc(/C=C/C(=O)NCC(=O)N/N=C/c2cc(Br)ccc2OC)cc1	-	69	-	-	-
COc1ccc(-n2c(SCC(=O)Nc3cc(C)cc(C)c3)nc3c(oc4ccccc43)c2=O)cc1	-	.	.	-	.
CCOC(=O)c1ccc(NC(=O)Cn2cc(C(=O)C3CC3)c3ccccc32)cc1	-	.	.	-	.
CCOC(=O)c1c(NC(C)=O)sc2c(O)c(Br)cc(Br)c12	-	36	-	-	-
O=C(O)c1cc2[nH]c3c(c2cc1Cl)CCCC3	-	-	-	-	-
CSC1=NSC2=NC(=O)/C(=C\c3coc4ccccc4c3=O)C(=N)N12	-	-	-	109.7	-
CCC1COCCS(=O)(=O)N1Cc1cccc(Cl)c1 (stereo unspecified)	-	47.1	-	-	-
OCCC1CN(CCCc2ccccc2)CCN1Cc1ccc(F)cc1 (stereo unspecified)	-	-	-	-	-
CC(=O)NCCC(=O)Nc1cc(S(=O)(=O)N2CCCCC2)ccc1N1CCN(C)CC1	-	-	-	-	-
COc1cccc(N2CCN(C(=O)Cn3ncc4c(=O)oc5ccccc5c43)CC2)c1	-	.	.	-	.
CN(Cc1nccs1)C(=O)C1CCC(=O)N(CCc2ccc(Cl)cc2)C1 (stereo unspecified)	-	33	-	-	-
CN1CCN(CCOC2Cc3ccccc3Sc3ccc(Cl)cc32)CC1 (stereo unspecified)	-	88	-	-	-
Cc1ccc([N+](=O)[O-])cc1Nc1nc(N2CCCC2)nc(N2CCCC2)n1	-	34.5	-	-	-
CCc1nn(CC(=O)N2CCCCC2)c(=O)c2cc3sccc3n12	-	.	.	-	.
N#C/C(=C/c1ccc(N2CCOCC2)o1)C(=O)Nc1ccccc1	-	-	-	40	-
Cc1ccc(-n2nc(C)c3c(C(F)(F)F)cc(-c4cccnc4)nc32)cc1Cl	-	.	.	.	.
CC(C)Sc1nnc(-c2ccc(S(=O)(=O)N3CCOCC3)cc2)n1C	-	34.9	-	-	-
COc1c(F)c(F)c(C(=O)O)c(Nc2ccc(C)cc2)c1F	-	-	-	-	-
COc1ccc(CNC(=O)CC(c2ccc(OC)c(OC)c2)N2Cc3ccccc3C2=O)cc1 (stereo unspecified)	-	.	.	-	.
CC(C)(CNC(=O)c1ccc(Br)o1)N1CCOCC1	-	-	-	-	-
CCn1c(=O)c2sccc2n2c(CCC(=O)Nc3ccc(C(C)C)cc3)nnc12	-	.	.	-	.
COCCCNc1ncnc2c1cnn2-c1ccc(F)cc1	-	.	.	-	.
CCOC(=O)N1CCC(NCCNC(=O)c2ccc(Cl)cc2)CC1	-	59	-	-	-
SMILES	D2 PAM-1	D2 antag	D2 ag-1	D2 ag-2	D2 PAM-2
COc1ccc(-c2c(C#Cc3ccsc3)c3cc(-c4ccc5c(c4)OCCO5)ccc3n2C)cc1	.	.	-	.	-
N=C1/C(=C\c2coc3ccccc3c2=O)C(=O)N=C2SC(c3ccncc3)=NN12	-	-	-	59.5	-
N#C/C(=C/c1ccc(N2CCCCC2)o1)C(=O)Nc1ccc2ccccc2c1	-	47	-	106	-
CCOc1ccc(CC(=O)Nc2c(C(=O)Nc3ccc(OC)cc3OC)oc3ccccc23)cc1	-	.	.	-	.
CCCCn1c(N)c(N(CC(C)C)C(=O)C2CC(=O)N(c3ccc4c(c3)OCCO4)C2)c(=O)[nH]c1=O (stereo unspecified)	-	39.5	-	-	-
O=C(Cc1ccccc1)NCC1COc2ccccc2O1 (stereo unspecified)	.	.	-	.	-
COc1ccccc1-c1cccc2nccn12	.	.	-	.	-
Cc1ccc(OCC(=O)N2CCN(C(=O)c3ccco3)CC2)cc1	-	-	-	-	-
Cc1c(C(=O)Nc2ccc(F)cc2)oc2ccc(S(=O)(=O)N3CCCCCC3)cc12	-	.	.	-	.
O=C(Oc1ccc(Cl)c2ccccc12)N1CCCCC1	-	55.9	-	-	-
O=C(NC1CCN(Cc2ccccc2)CC1)c1cn(-c2ccccc2)nc1-c1cccnc1	-	75	-	-	-
O=C(Cc1cnn(-c2ccccc2)c1)c1ccc(O)c(O)c1O	-	-	?	-	110
COc1ccc(S(=O)(=O)N2CCC3(CC2)CC(=O)c2ccccc2O3)cc1OC	-	45	-	-	-
O=C(NCCc1cnc[nH]1)Nc1cccc(C(F)(F)F)c1	-	40.2	-	-	-
O=c1cc(C(Cl)(Cl)Cl)oc2c1ccc1ccccc12	-	-	-	-	85
CCOc1ccccc1CNC(=O)CCn1c(=O)c2cccn2c2ccc(F)cc21	-	.	.	-	.
CCOC(=O)c1c(C)n(C)c2ccc(OCC(O)CN3CCN(C)CC3)cc12 (stereo unspecified)	-	-	-	-	-
N=c1sccn1CC(=O)NCCc1ccc(Cl)cc1Cl	-	39	-	-	-
CC(=O)c1c(OCC(=O)O)ccc2c(C)cc(=O)oc12	-	47	-	-	-
C/C(=N\Nc1ccc(Cl)c(C(=O)O)c1)c1ccc(Br)s1	-	47	-	-	-
O=C(NC1CCCC1)c1ccc2c(=O)n(Cc3ccccc3)c(SCc3ccccc3F)nc2c1	-	.	.	-	.
COC(=O)c1cc(C(=O)OC)cc(-n2c(C)cc(C(=O)CC#N)c2C)c1	-	33	-	-	-
Cc1cccc(NC(=O)c2oc3ccc(S(=O)(=O)N(C)C4CCCCC4)cc3c2C)c1C	-	.	.	-	.
O=C(CCN1CCN(c2ccccc2)CC1)Nc1ccc(Cl)cc1	-	-	-	-	-
O=C(NCCC1CCCCN1S(=O)(=O)c1ccccc1)C(=O)NCCN1CCOCC1 (stereo unspecified)	-	-	-	-	-
SMILES	D2 PAM-1	D2 antag	D2 ag-1	D2 ag-2	D2 PAM-2
O=C(NC1CCN(Cc2ccccc2)CC1)c1ccc(S(=O)(=O)NCc2ccco2)cc1	-	36	-	-	-
COc1ccc(CC2(CO)CCN(Cc3cccc4nccnc34)CC2)cc1	-	-	-	-	-
Cc1cc(C)c(C#N)c(SCS(=O)Cc2ccc(Cl)cc2)n1 (stereo unspecified)	-	36.7	-	-	-
Cc1ccc(C(C)C)c(OCC(=O)Nc2ccc(S(=O)(=O)Nc3onc(C)c3C)cc2)c1	-	.	.	.	.
Cc1cc(F)ccc1NC(=O)c1c(C)oc2c1C1=NCCN1C=N2	-	.	.	-	.
CCOC(=O)c1sc(C)c2c(=O)n(Cc3ccc(Cl)cc3)c(C)nc12	-	38	-	-	-
